Potency, activity, negative = cell killing and outcome data for 6 compounds are collected here from PubChem BioAssay (NCATS).

Records with an inconclusive call do not appear. A number with no mark means an inactive call. Calls of active or inactive are those of the source. Calls come from the whole dose curve; as a rule, active = well fitted curve in the direction sought with a large enough effect; inconclusive = small, poorly fitted or top-dose-only effect, or another doubt; inactive = no such curve, though single readings can be large; an effect the other way counts as inactive or inconclusive.

The subject of one test is MCC-26. Put plainly: qHTS assay to identify novel small-molecules to repurpose for Merkel cell carcinoma treatment (AID 1296009). Note: nearly all actives have a fitted effect of over 60% in size. Conditions: MCC and control cell lines, CellTiter-Glo viability, 72 h; series mostly up to 46 µM. The method in brief:
(§1)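 After compound transfer in DMSO, plates were kept 72 hr at 37 degree celsius. Luminescent ATP signal from CellTiter-Glo served as viability measure, normalized against DMSO and no-cell controls.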

Another test relates to MKL-1. Described as above. Particulars: MCC and control cell lines, CellTiter-Glo viability, 72 h; series mostly up to 46 µM. The gist of the method:
as §1
Background: In ATP-based viability assays light output follows the ATP content of the culture.

For another test, the system named is MKL-2. The description is as above. Conditions: MCC and control cell lines, CellTiter-Glo viability, 72 h; series mostly up to 46 µM. The method in brief: as §1
For the next test, the system named is UISO. The description is as above. Conditions: MCC and control cell lines, CellTiter-Glo viability, 72 h; series mostly up to 46 µM. The method in brief:
as §1

For another test, the system named is WaGa. The test is described as above. Conditions: MCC and control cell lines, CellTiter-Glo viability, 72 h; series mostly up to 46 µM. The method in brief:
as §1

The test system of the next test is C33A. Description: Primary qHTS to identify gynecologic anti-cancer compounds using libraries of approved drugs and bioactive compounds (AID 1345084). Note: nearly all actives have a fitted effect of over 55% in size. Particulars: Gynecologic cancer cell panel viability, ATPlite luminescence, 48 h; series mostly up to 57.5 µM. The gist of the method: (§2)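 Cytotoxicity screen measuring ATP content by luciferase luminescence. Each compound is applied at five concentrations for 48 h at 37 C with 5% CO2.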
(In general: In qHTS, concentration-response curves come from the screen itself.)

For a further test, the system named is CAOV3. The test is described as above. Conditions: Gynecologic cancer cell panel viability, ATPlite luminescence, 48 h; series mostly up to 57.5 µM. The method in brief:
as §2

For another test, the system named is CASKI. Described as above. Particulars: Gynecologic cancer cell panel viability, ATPlite luminescence, 48 h; series mostly up to 57.5 µM. The gist of the method: as §2
For the next test, the system named is Es-2. The description is as above. Conditions: Gynecologic cancer cell panel viability, ATPlite luminescence, 48 h; series mostly up to 57.5 µM. The method in brief: as §2
Another test concerns HeLa. The test is described as above. Particulars: Gynecologic cancer cell panel viability, ATPlite luminescence, 48 h; series mostly up to 57.5 µM. The gist of the method: as §2
The next test concerns Hek293T. Described as above. Particulars: Gynecologic cancer cell panel viability, ATPlite luminescence, 48 h, control line for the selectivity index; series mostly up to 57.5 µM. The method in brief:
as §2

Another test relates to JEG-3. The test is described as above. Particulars: Gynecologic cancer cell panel viability, ATPlite luminescence, 48 h; series mostly up to 57.5 µM. The gist of the method:
as §2

A further test has as its system OV90. The description is as above. Particulars: Gynecologic cancer cell panel viability, ATPlite luminescence, 48 h; series mostly up to 57.5 µM. The method in brief:
as §2

For a further test, the system named is PA-1. The description is as above. Particulars: Gynecologic cancer cell panel viability, ATPlite luminescence, 48 h; series mostly up to 57.5 µM. The method in brief:
as §2

In another test the test system is SKOV3. The description is as above. Particulars: Gynecologic cancer cell panel viability, ATPlite luminescence, 48 h; series mostly up to 57.5 µM. The gist of the method:
as §2

The subject of a further test is Tov-21-G. The description is as above. Conditions: Gynecologic cancer cell panel viability, ATPlite luminescence, 48 h; series mostly up to 57.5 µM. The gist of the method:
as §2

The next test has as its system Tov112D. The description is as above. Conditions: Gynecologic cancer cell panel viability, ATPlite luminescence, 48 h; series mostly up to 57.5 µM. The gist of the method: as §2
The nature of test [1]: Drug repurposing screens with cells derived from glioblastoma tumor samples (AID 1345199). Note: nearly all actives have a fitted effect of over 40% in size. Note: potency is the fitted concentration of half-maximal effect. Particulars: GBM patient neurospheres viability, ATP luminescence, 48 h. The gist of the method: (§3)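 Four patient lines of CD133+ GBM neurospheres were screened at several concentrations; hits were retested in those lines plus three slower-growing GBM lines, using 48-hour treatment and ATP-based viability.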

The test system of the next test is astro. The description is as above. Conditions: viability, ATP luminescence, 48 h; series mostly up to 45.9 µM. The gist of the method:
as §3

The subject of another test is NIH3T3. Put plainly: qHTS assay to identify novel small-molecules to repurpose for Merkel cell carcinoma treatment (AID 1296009). Note: nearly all actives have a fitted effect of over 60% in size. Particulars: MCC and control cell lines, CellTiter-Glo viability, 72 h; at 44.8 µM (top of the series) unless noted. The method in brief: as §1
Where [2] appears, read: at 45.9 µM (top of the series), tumour line B.
Where [3] appears, read: at 45.9 µM (top of the series), tumour line D.
[4] abbreviates: at 46 µM (top of the series), tumour line A.
Where [5] appears, read: at 46.1 µM (top of the series), tumour line C.
% is set by controls: 0 for no effect and ±100 for the full control effect.

Turning to `O=C1OC(OC(=O)c2cccnc2Nc2cccc(C(F)(F)F)c2)c2ccccc21` (stereo not given), the Potency result in the test on MCC-26, with MKL-1, in the test on MKL-2, in the test on UISO, with WaGa and with C33A was “inactive” each time. The Potency result in the test with CAOV3, in the test with CASKI, in the test with Es-2, with HeLa, in the test with Hek293T and with JEG-3 was “inactive” throughout. Moreover, the Potency result with OV90, with PA-1, with SKOV3, with Tov-21-G and in the test on Tov112D was “inactive” throughout. The activity, negative = cell killing in [1] (setting [2]) is -18.8%; in test [1] (setting [3]), 3.71%.

`COc1ccccc1O`: the Potency result with MCC-26, in the test on MKL-1, in the test on MKL-2, with UISO, with WaGa and with C33A was “inactive” each time. In addition, the Potency result in the test with CAOV3, in the test on CASKI, in the test on Es-2, in the test with HeLa, with Hek293T and in the test on JEG-3 was “inactive” in each case. The Potency entry in the test on OV90, with PA-1, with SKOV3, with Tov-21-G, in the test on Tov112D and with astro was “inactive” each time. The activity, negative = cell killing in test [1] (setting [2]) is -3.97%; in test [1] (setting [3]), 4.42%; in test [1] (setting [4]), -31.4%; in [1] (setting [5]), 30.9%; in [1] (at 91.6 µM (top of the series), tumour line B), -1.8%; in [1] (at 91.6 µM (top of the series), tumour line D) it was -26.1%. Moreover, the activity, negative = cell killing in [1] (at 99.2 µM (top of the series), tumour line C) is -15%.

Regarding `CCOc1nc2cccc(C(=O)O)c2n1Cc1ccc(-c2ccccc2-c2nn[nH]n2)cc1`, the Potency entry in the test with MCC-26, in the test with MKL-1, in the test on MKL-2, in the test on UISO, in the test with WaGa and with C33A was “inactive” each time. In addition, the Potency entry in the test with CASKI, in the test on Es-2, in the test with HeLa, in the test on Hek293T, with JEG-3 and in the test with OV90 was “inactive” each time. Moreover, the Potency entry in the test with PA-1, in the test with SKOV3, in the test with Tov-21-G and with Tov112D was “inactive” throughout. Also, in the test with NIH3T3, the compound was called inactive. The activity, negative = cell killing in [1] (setting [2]) was 5.1%. In addition, the Potency with astro was 20 µM (active).

For `O=C(O)c1ccccc1-c1ccc(C(F)(F)F)cc1`, the Potency entry in the test with MCC-26, in the test with MKL-1, in the test on MKL-2, in the test with UISO, in the test with WaGa and with C33A was “inactive” each time. Besides, the Potency result in the test on CAOV3, in the test on CASKI, in the test with Es-2, in the test on HeLa, in the test on Hek293T and with JEG-3 was “inactive” each time. The Potency entry in the test with OV90, in the test with PA-1, with SKOV3, in the test with Tov-21-G, in the test on Tov112D and in the test on astro was “inactive” throughout. Besides, the activity, negative = cell killing is -7.48% in [1] (setting [2]), -6.37% in [1] (setting [3]), -14.4% in test [1] (setting [4]) and 1.99% in test [1] (setting [5]).

Regarding `CCCCN(CCCC)CCCOC(=O)c1ccc(N)cc1`, the Potency result with MCC-26, with MKL-1, with MKL-2, with UISO, with WaGa and with C33A was “inactive” in each case. Moreover, the Potency entry in the test with CASKI, in the test on Es-2, in the test with HeLa, with Hek293T, in the test with JEG-3 and in the test with OV90 was “inactive” in each case. Further, the Potency entry in the test with PA-1, with SKOV3, in the test on Tov-21-G, in the test with Tov112D and with astro was “inactive” each time. Moreover, the compound was classed as inactive with NIH3T3. For the same compound, the activity, negative = cell killing in test [1] (at 20 µM (top of the series), tumour line C) was -6.46%; in [1] (at 21.2 µM (top of the series), tumour line B), 6.6%; in test [1] (at 21.2 µM (top of the series), tumour line D), -16%.

Take `Oc1ccc(C(O)CNCCCCCCNCC(O)c2ccc(O)c(O)c2)cc1O` (stereo not given): the Potency result in the test on MCC-26, with MKL-1, in the test with MKL-2, in the test with UISO, in the test with WaGa and in the test with C33A was “inactive” in each case. Besides, the Potency entry in the test with CAOV3, in the test with CASKI, in the test on Es-2, in the test with HeLa, with Hek293T and in the test with JEG-3 was “inactive” throughout. In addition, the Potency entry in the test on OV90, in the test with PA-1, in the test on SKOV3, in the test on Tov-21-G and in the test on Tov112D was “inactive” each time. In addition, the activity, negative = cell killing in test [1] (setting [2]) was -10.1%; in test [1] (setting [3]) it was -27.7%.
